Records with an inconclusive call do not appear. Where a call stands in place of a potency, no number is given. Values without a mark were called inactive. The source made the active and inactive calls. The call rests on the fitted dose curve; in most records, active means well fitted cell-killing curve with a large enough effect; inconclusive means small, poorly fitted or top-dose-only effect, or effect the other way; inactive means no such curve, though single readings can be large or run the other way.
Tests used:
[1] = Viability qHTS for spleen associated tyrosine kinase inhibitor (SYKi) naive MV4-11 cells (AID 1963823); settings: MV4-11 AML viability, CellTiter-Glo luminescence, 72 h; series mostly up to 45 µM; further: nearly all actives have a fitted effect of over 40% in size
Method in brief: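 qHTS, SYK inhibitor-naive MV4-11; 500 cells/well; 72 hr compound exposure, 37 C; CellTiter-Glo added, 10 min RT; luminescence read.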

[2] = Viability qHTS for spleen associated tyrosine kinase inhibitor (SYKi) drug resistant MV4-11 cells (AID 1963824); settings: SYKi-resistant MV4-11 viability, CellTiter-Glo, 72 h; series mostly up to 45 µM; further: nearly all actives have a fitted effect of over 35% in size
Method in brief: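 SYK inhibitor-resistant MV4-11 AML cells, 500 per well, added to predispensed compounds and incubated 72 hr at 37 C, 5% CO2. Viability measured by CellTiter-Glo luminescence after 10 min at room temperature.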
Potency means the concentration at half of the fitted maximal effect.

SMILES	Potency [1]	Potency [2]	viability (% of control) [1]	viability, % of control [2]
Cc1nc(N2CCN(C(=O)c3ccco3)CC2)c2c3c(sc2n1)CCCC3	9.2 µM (active)	14.6 µM (active)		
CC1(C)CCC[C@@]2(C)[C@H]1[C@H](O)C=C(CO)[C@]2(O)CO	inactive	inactive		
C[C@]1(O)CC[C@@H]2C(C(=O)O)=CO[C@@H](O[C@@H]3O[C@H](COC(=O)c4ccc(O)cc4)[C@@H](O)[C@H](O)[C@H]3O)[C@@H]21	inactive	inactive		
CC(C)C(C#N)O[C@@H]1O[C@H](CO[C@@H]2OC[C@](O)(CO)[C@H]2O)[C@@H](O)[C@H](O)[C@H]1O (stereo partly specified)	inactive	inactive		
C[C@@H]1O[C@@H](OC[C@H]2O[C@@H](OCCc3ccccc3)[C@H](O)[C@@H](O)[C@@H]2O)[C@H](O)[C@H](O)[C@H]1O	inactive	inactive		
CC1OC2O[C@H]3[C@@H](OCC(O)[C@H]3O)OC(=O)C34CCC(C)(C)CC3C3=CCC5C6(C)CC(O)C(OC7OC(CO)C(O)C(O)C7O[C@@H]7OC[C@H](OC(=O)CC(C)(O)CC(=O)OC1C(OC1OCC(O)C(O)C1O)C2O)[C@@H](O)[C@H]7O)C(C)(CO)C6CCC5(C)C3(C)CC4 (stereo partly specified)	8.93 µM (active)	7.09 µM (active)		
Cc1nc(Nc2ccc(F)cc2)nc(N2CCc3ccccc3C2C)c1C (stereo unspecified)	20.6 µM (active)	14.6 µM (active)		
Cc1sc2c(c1C)C(c1ccc(Cl)cc1)=N[C@H](CC(=O)NCCCCNC(=O)COc1cccc3c1C(=O)N([C@H]1CCC(=O)NC1=O)C3=O)c1nnc(C)n1-2	0.0461 µM (active)	0.0461 µM (active)		
C[C@]12CC[C@@H]3c4ccc(O)cc4CC[C@H]3[C@@H]1C[C@@H](O[C@@H]1O[C@H](C(=O)O)[C@@H](O)[C@H](O)[C@H]1O)[C@@H]2O	inactive	inactive		
CC1(C)CC[C@]2(C(=O)O[C@@H]3O[C@H](CO[C@@H]4O[C@H](CO)[C@@H](O)[C@H](O)[C@H]4O[C@@H]4O[C@H](CO)[C@H](O)[C@H](O)[C@H]4O)[C@@H](O)[C@H](O[C@@H]4O[C@H](CO)[C@@H](O)[C@H](O)[C@H]4O)[C@H]3O)CC[C@]3(C)C(=CCC4[C@@]5(C)CC[C@H](O[C@@H]6OC[C@@H](O)[C@H](O)[C@H]6O)[C@@](C)(C(=O)O)C5CC[C@]43C)[C@@H]2C1 (stereo partly specified)			76.7% [at 9.25 µM]	74.7% [at 9.25 µM]
O=C(CCCCc1ccc2ccccc2c1)C(F)(F)F	inactive	inactive		
C[C@@H]1CC2OC(=O)C3=C2C(CCC3O)[C@@]12C[C@@H](c1ccoc1)OC2=O (stereo partly specified)	inactive	inactive		
C=C1[C@H]2CC[C@H](C(=O)O)[C@@]23CC[C@H](C3)C1(C)C	inactive	inactive		
CN(C)CC/C=C1\c2ccccc2COc2ccccc21	inactive	inactive		
C[C@@]12CC3(S(=O)(=O)O)OC(O1)[C@]1(COC(=O)c4ccccc4)[C@H]3C[C@]21O[C@@H]1O[C@H](CO)[C@@H](O)[C@H](O)[C@H]1O	inactive	inactive		
CC1(C(=O)O)CCCC2(C)C3CCC4CC3(CCC12)CC4C(=O)O (stereo unspecified)	inactive	inactive		
CCCCCCc1cccc(NC(=O)[C@H](N)CCP(=O)(O)O)c1			90.5% [at 9.25 µM]	99.2% [at 9.25 µM]
Fc1ccc(-c2nc(C3CCNCC3)sc2-c2ccnc(NC3CC3)n2)cc1	10.3 µM (active)	11.6 µM (active)		
N#C/C(=C1\Nc2ccccc2S1)c1ccnc(NCCc2cccnc2)n1	2.31 µM (active)	2.31 µM (active)		
CC/C=C/C=C/C1(C)OC(CC(CO)OC)=CC1=O (stereo unspecified)	20.6 µM (active)	23.1 µM (active)		
CCC/C=C/C=C/C1CC(O)C(O)C(=O)C1CO (stereo unspecified)	inactive	inactive		
C=C[C@@]12COC(=O)C(=C)C1[C@@H](O)[C@H](C(=C)C(=O)OC)[C@@H](OC(=O)C(=C)CO)C2 (stereo partly specified)	1.78 µM (active)	1.59 µM (active)		
COc1c(CCC(=O)O)cccc1O[C@@H]1O[C@H](CO)[C@@H](O)[C@H](O)[C@H]1O	inactive	inactive		
C[C@@H]1O[C@@H](O[C@H]2[C@H](OC(=O)[C@]34CCC(C)(C)C[C@H]3C3=CCC5[C@@]6(C)C[C@@H](O)[C@@H](O[C@@H]7O[C@H](CO)[C@@H](O)[C@H](O)[C@H]7O)[C@@](C)(CO)C6[C@H](O)C[C@@]5(C)[C@]3(C)CC4)OC[C@H](O)[C@@H]2O)[C@H](O)[C@H](O[C@@H]2OC[C@](O)(CO)[C@H]2O)[C@H]1O[C@@H]1OC[C@@H](O)[C@H](O[C@H]2O[C@H](C)[C@@H](O)[C@H](O)[C@@H]2O)[C@H]1O (stereo partly specified)			80.1% [at 9.25 µM]	86.5% [at 9.25 µM]

SMILES	Potency [1]	Potency [2]	viability (% of control) [1]	viability, % of control [2]
COc1cc(C2Oc3c(OC)cc(/C=C/C(=O)OC[C@H]4O[C@@H](OC(C)(C)C(=O)O)[C@H](O)[C@@H](O)[C@@H]4O)cc3C2CO)ccc1O (stereo partly specified)	inactive	inactive		
C[C@H]1[C@H](/C=C/c2ccc(-c3ccccc3C#N)cn2)[C@@H]2[C@@H](C)OC(=O)[C@@H]2C[C@@H]1C	8.2 µM (active)	7.31 µM (active)		
CC(=O)O[C@H]1[C@H](O[C@H]2[C@@H]3C=CO[C@@H](O[C@@H]4O[C@H](CO)[C@@H](O)[C@H](O)[C@H]4O)[C@@H]3[C@@]3(CO)O[C@@H]23)O[C@@H](C)[C@H](OC(=O)/C=C/c2ccccc2)[C@H]1OC(=O)/C=C/c1ccccc1			88.5% [at 9.25 µM]	83.3% [at 9.25 µM]
COc1cc(O)cc(C)c1C(=O)O[C@H]1[C@@H](OC(C)=O)[C@H](n2ccc(=O)[nH]c2=O)O[C@@H]1CO	inactive	inactive		
C=CCc1ccc(O[C@@H]2O[C@H](CO)[C@@H](O)[C@H](O)[C@H]2O)c(OC)c1	inactive	inactive		
CCC(C)/C=C(C)/C=C/C1=CC2=C(Cl)C(=O)C(C)(OC(C)=O)C(=O)C2=CN1C(CCCN=C(N)N)C(=O)O (stereo unspecified)	inactive	inactive		
COc1cc(C(C)=O)ccc1O[C@@H]1O[C@H](CO[C@@H]2OC[C@@H](O)[C@H](O)[C@H]2O)[C@@H](O)[C@H](O)[C@H]1O	inactive	inactive		
O=C(Nc1ccc(Cl)cc1F)c1ccccc1O	9.2 µM (active)	7.31 µM (active)		
CC1(C)CCCC2(C)C=C(C(=O)O)C(O)CC12 (stereo unspecified)	inactive	inactive		
C=C1C(=O)OC2C=C(C)CC/C=C(\CO)CC(O)C12 (stereo unspecified)	10.3 µM (active)	11.6 µM (active)		
CC(=O)O[C@H]1CC(C)(C)CC2[C@]13CO[C@@]21CCC2[C@@]4(C)CC[C@H](O[C@@H]5OC[C@H](O[C@@H]6O[C@H](CO)[C@@H](O)[C@H](O)[C@H]6O[C@@H]6OC[C@@H](O[C@@H]7O[C@H](CO)[C@@H](O)[C@H](O)[C@H]7O)[C@H](O)[C@H]6O)[C@H](O)[C@H]5O[C@@H]5O[C@H](CO)[C@@H](O)[C@H](O)[C@H]5O)[C@@](C)(CO)C4CC[C@@]2(C)[C@]1(C)C[C@H]3O (stereo partly specified)	1.55 µM (active)	1.23 µM (active)		
C/C(=C/CO)CC[C@H]1[C@]2(C)C[C@H](O)CC(C)(C)[C@H]2CC[C@]1(C)O	inactive	inactive		
CCCCC[C@H](O)C=C[C@H]1[C@H](O)CC(=O)[C@H]1CC=CCCCC(=O)O	0.119 µM (active)	0.0186 µM (active)		
COC(=O)c1ccccc1O[C@@H]1O[C@H](CO)[C@@H](O)[C@H](O)[C@H]1O[C@@H]1O[C@@H](C)[C@H](O)[C@@H](O)[C@H]1O	inactive	inactive		
O=C(/C=C\n1cnc(-c2cc(C(F)(F)F)cc(C(F)(F)F)c2)n1)N1CC(F)(F)C1	0.366 µM (active)	0.731 µM (active)		
COC(=O)N[C@H](C(=O)N1CCC[C@H]1c1ncc(-c2ccc(-c3ccc(-c4cnc([C@@H]5CCCN5C(=O)[C@@H](NC(=O)OC)C(C)C)[nH]4)cc3)cc2)[nH]1)C(C)C	18.6 µM (active)	16.6 µM (active)		
N#CCC(C1CCCC1)n1cc(-c2ncnc3[nH]ccc23)cn1 (stereo unspecified)	10.3 µM (active)	10.3 µM (active)		
O=C(CC1CC(c2ccc(F)cc2F)=NO1)N1CCOCC1 (stereo unspecified)	inactive	inactive		
COc1ccc([C@H]2OC[C@H]3O[C@@H](O[C@H]4[C@@H]2NC[C@@H]4O)[C@H](O)[C@H]3O)cc1	0.64 µM (active)	0.404 µM (active)		
COC(=O)C1=COC(OC2OC(CO)C(O)C(O)C2O)C2C1C=CC2(O)CO (stereo unspecified)	inactive	inactive		
COc1ccc(OC2OC(CO[C@@H]3O[C@@H](C)[C@H](O)[C@@H](O)[C@H]3O)C(O)C(O)C2O)cc1OC (stereo partly specified)	inactive	inactive		
C=C1CCC2C(C)(C(=O)O)CC(O)CC2(C)C1CC/C(C)=C/C(=O)O (stereo unspecified)	inactive	inactive		
CCC(C)(OC(C)=O)C(=O)O[C@H]1[C@H](OC(C)=O)[C@]2(CO)[C@H](O)[C@H](O)[C@]3(C)C(=CCC4[C@@]5(C)CC[C@H](O[C@@H]6O[C@H](C(=O)O)[C@@H](O)[C@H](O[C@@H]7OC[C@H](O)[C@H](O[C@@H]8OC[C@H](O)[C@H](O)[C@H]8O)[C@H]7O)[C@H]6O[C@@H]6O[C@H](CO)[C@@H](O)[C@H](O)[C@H]6O)C(C)(C)C5CC[C@]43C)[C@@H]2CC1(C)C (stereo partly specified)	2.75 µM (active)	2.45 µM (active)		
C/C=C(/C)C(=O)OC1CC(C)(C)CC2C3=CCC4C5(C)CCC(OC6OC(C)C(OC7OC(C(=O)O)C(O)C(OC8OC(CO)C(O)C(O)C8OC8OC(CO)C(O)C(O)C8O)C7O)C(O)C6O)C(C)(C)C5CCC4(C)C3(C)C(OC(=O)/C=C/C=C/C=C/CCC)C(OC(C)=O)C12CO (stereo unspecified)			68.8% [at 9.25 µM]	73.3% [at 9.25 µM]
